{"source": "PubChem BioAssay (NCI)", "note": "Compounds without any hit were thinned out: in the full panel of roughly 79,000, 15% have a hit. Activity calls are given as the source filed them. Cut-off read from the data, not from the text of the source: active = growth inhibition above about 70%; inactive = the rest. Where a SMILES comes first, the peptide text is derived from it."}
{"test": "NCI Yeast Anticancer Drug Screen. Data for the rad50 strain (AID 155);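 note: 0% = growth of vehicle-only cultures of the same strain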", "settings": "S. cerevisiae rad50 strain growth inhibition; at 50.0 µM; hits give high values", "in_short": "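Yeast carrying a defined DNA repair defect were exposed to test compounds, and growth was compared with vehicle-treated controls to give percent inhibition.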"}
{"smiles": "CC(C)CC(NC(=O)C(NC(=O)C(N)C(C)O)C(C)C)C(=O)O", "note": "(stereo not drawn) (H-Thr-Val-Leu-OH; configuration not given here)", "growth inhibition": "5.9% (inactive)"}
{"smiles": "CCOc1cc[n+](C)c2ccc(C)cc12", "growth inhibition": "13.6% (inactive)"}
{"smiles": "Nc1ncnc(N)c1NC(=O)CCCCc1ccccc1", "growth inhibition": "4.25% (inactive)"}
{"smiles": "CCN(CC)CCN(CC)CCN(CC)CC", "growth inhibition": "6.7% (inactive)"}
{"smiles": "O=C1NN(c2ccccc2)C(=O)C2C3c4ccccc4C(c4ccccc43)C12", "note": "(centres undefined)", "growth inhibition": "2.45% (inactive)"}
{"smiles": "Cn1c2c(c3ccccc31)C(=O)CC2(C)C", "growth inhibition": "-5.6% (inactive)"}
{"smiles": "CCCCCCCC(=O)Nc1ccc(-n2c(=O)cc(C)n2C)cc1", "growth inhibition": "15.7% (inactive)"}
{"smiles": "O=C(NC/C=C/Br)NC1CCNc2ccccc21", "note": "(centres undefined)", "growth inhibition": "-14.2% (inactive)"}
{"smiles": "CC(C)/C=C1\\CCC(CN(C)C)C1=O", "note": "(centres undefined)", "growth inhibition": "30.4% (inactive)"}
{"smiles": "CCOC(=O)CNc1nc(Cl)nc(NCC(=O)OCC)n1", "growth inhibition": "3.05% (inactive)"}
{"smiles": "Cc1c(F)c(F)c(-c2c(F)c(F)c(C)c(F)c2F)c(F)c1F", "growth inhibition": "5% (inactive)"}
{"smiles": "O=C(O)c1ccnc2c(S(=O)(=O)O)cccc12", "growth inhibition": "14.7% (inactive)"}
{"smiles": "O=C(NC(Cc1c[nH]c2ccccc12)C(=O)O)C(=O)c1c[nH]c2ccccc12", "note": "(centres undefined)", "growth inhibition": "-9.9% (inactive)"}
{"smiles": "O=C(O)c1ccc(Nc2nc3ccccc3nc2-c2cccs2)cc1", "growth inhibition": "2.9% (inactive)"}
{"smiles": "COc1ccc(-c2cc(-c3cc(-c4ccc(OC)cc4)on3)no2)cc1", "growth inhibition": "-1.6% (inactive)"}
{"smiles": "CC1OC(OCC2COC(O)(Oc3c(-c4ccc(O)c(O)c4)oc4cc(O)cc(O)c4c3=O)C(O)C2O)C(O)C(O)C1O", "note": "(centres undefined)", "growth inhibition": "20.1% (inactive)"}
{"smiles": "CCOC(=O)CC1(C)OCCO1", "growth inhibition": "31.9% (inactive)"}
{"smiles": "NC(Cc1c[nH]c2ccc(Br)cc12)C(=O)O", "note": "(centres undefined)", "growth inhibition": "-29.4% (inactive)"}
{"smiles": "COC(=O)C(CCC1(C)OCCO1)=[N+]=[N-]", "growth inhibition": "-7.05% (inactive)"}
{"smiles": "CCNC(CC(N)=O)C(=O)O", "note": "(centres undefined)", "growth inhibition": "-22.1% (inactive)"}
{"smiles": "CCN(CC)CCO/N=C(\\c1ccccc1)c1ccccn1", "growth inhibition": "4.6% (inactive)"}
{"smiles": "Cc1ccc(S(=O)(=O)Oc2nc3ccccc3nc2N(S(=O)(=O)c2ccc(C)cc2)S(=O)(=O)c2ccc(C)cc2)cc1", "growth inhibition": "-9.8% (inactive)"}
{"smiles": "CCOc1ccccc1/C=C/C(=O)O", "growth inhibition": "4.6% (inactive)"}
{"smiles": "COc1cc(C)cc2c(-c3c(O)cc(O)c4c3CC(C)N[C@H]4C)cc(-c3cc(-c4c(O)cc(O)c5c4CC(C)N[C@H]5C)c4cc(C)cc(OC)c4c3O)c(O)c12", "note": "(some centres undefined)", "growth inhibition": "15.2% (inactive)"}
{"smiles": "CCOC(=O)c1cc2c(oc1=O)-c1cc(C)ccc1OC2C", "note": "(centres undefined)", "growth inhibition": "-9.45% (inactive)"}
{"smiles": "CC(=O)Oc1cc(C=O)ccc1O", "growth inhibition": "0.75% (inactive)"}
{"smiles": "Cc1n(Cc2ccccc2)nc2sc(N)n[n+]12", "growth inhibition": "-32% (inactive)"}
{"smiles": "COC1OC2COC(c3ccccc3)OC2C(OS(=O)(=O)c2ccc(Br)cc2)C1OS(=O)(=O)c1ccc(Br)cc1", "note": "(centres undefined)", "growth inhibition": "-10.5% (inactive)"}
{"smiles": "COC(=O)C1=C(C)NC(C)=C(C(=O)OC)C1c1cccc(N=O)c1", "growth inhibition": "9.85% (inactive)"}
{"smiles": "Nc1cc2c(cc1Br)-c1cc(Cl)c(Cl)cc1C2=O", "growth inhibition": "-5.75% (inactive)"}
{"smiles": "Nc1cnc(N)nc1", "growth inhibition": "-8.4% (inactive)"}
{"smiles": "CC(=O)/C=C\\c1cc(C)ccc1O", "growth inhibition": "27.3% (inactive)"}
{"smiles": "CCC(/C=N/Nc1ccc([N+](=O)[O-])cc1[N+](=O)[O-])(CC)CC", "growth inhibition": "-2.85% (inactive)"}
{"smiles": "CN(C)c1ccc(-c2nc(N)nc3c2CCCC3)cc1", "growth inhibition": "-12.7% (inactive)"}
{"smiles": "O=C1C(=C(c2ccc([N+](=O)[O-])cc2)N2CCOCC2)C(=O)c2ccccc21", "growth inhibition": "8.9% (inactive)"}
{"smiles": "O=C(OC1CCCC1)c1ccccc1", "growth inhibition": "5.3% (inactive)"}
{"smiles": "CC(C)CC(NC(=O)c1ccccc1C(=O)O)C(N)=O", "note": "(centres undefined)", "growth inhibition": "-6.7% (inactive)"}
{"smiles": "CC(C)=CCCC(=O)C(c1nc2nnc(N)n2[nH]c1=O)c1nc2nnc(N)n2[nH]c1=O", "growth inhibition": "13.3% (inactive)"}
{"smiles": "CCC(=O)N1CCN(C(=O)CC)CC1", "growth inhibition": "6.4% (inactive)"}
